ROMK mod = ROMK potassium channel modulators, primary screen, cell-based, thallium flux, MLSMR library; 2% of 130,000 active; ATP-sensitive inward rectifier potassium channel 1 (Homo sapiens), P48048; B-score at 10 µM; Tet-inducible ROMK, thallium flux fluorescence; actives lie on both sides;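 active = signal ratio slope over the read window, or its plate-corrected B-score, at least 3 SD from the plate mean, either direction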;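 note: B-score of the F/F0 ratio slope over 7 to 12 s after thallium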
Target sequence (P48048 whole entry, looked up): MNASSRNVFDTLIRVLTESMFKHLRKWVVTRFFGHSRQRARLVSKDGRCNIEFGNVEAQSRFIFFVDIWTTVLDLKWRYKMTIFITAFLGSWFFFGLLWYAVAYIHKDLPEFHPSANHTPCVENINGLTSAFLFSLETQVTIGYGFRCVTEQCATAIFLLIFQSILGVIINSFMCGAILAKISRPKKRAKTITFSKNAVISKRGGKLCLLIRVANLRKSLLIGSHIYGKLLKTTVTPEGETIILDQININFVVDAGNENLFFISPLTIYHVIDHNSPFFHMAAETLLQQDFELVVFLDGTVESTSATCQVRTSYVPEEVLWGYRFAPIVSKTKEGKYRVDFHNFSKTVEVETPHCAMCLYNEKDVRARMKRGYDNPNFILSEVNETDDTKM
Cl transport mod = KCC2 cotransporter modulators, thallium flux, primary screen, cell-based, HEK293 KCC2, FluoZin-2 fluorescence, MLSMR. B-score of Tl+ flux slope (higher = more flux/activation; lower = inhibition) at 10 µM. KCC2 cells, thallium flux FluoZin-2 fluorescence. Solute carrier family 12 member 5 (Homo sapiens), Q9H2X9. 2.2% of 190,000 active. AID 1456, 2008;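 active = thallium flux slope and its plate-corrected score both differing from the plate sample mean at a set confidence after two filtering rounds, in either direction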;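 note: slope of fluorescence scaled to starting intensity during 10 to 20 s after thallium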
Calpain2 inh = inhibitors of pig calpain II, primary screen, biochemical, fluorogenic peptide substrate, 1536-well; AID 1236, 2008; inhibition, % at 16 µM; 0.37% of 220,000 active; purified calpain II, 30 min;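 active = inhibition above about 50%, limit read from the data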
WT yeast gro inh = growth inhibition of WT strain, primary screen, mitochondrial fusion inhibitor project, WT and mutant strains, chemical genetic | mitochondrial fusion phenotypic screen | 2.1% of 190,000 active | inhibition, % at 10 µM; in the data active = inhibition above about 58%; tested in S. cerevisiae
Lmaj promast = Leishmania major promastigote growth inhibition, primary screen. Leishmania major promastigotes, resazurin fluorescence viability. 9% of 200,000 active. inhibition, % at 10 µM; in the data active = inhibition above about 50%;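 note: promastigotes grown with compound for 44 hours at 28 °C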
ROMK retest = ROMK channel modulator hit retest, confirmation, cell-based, thallium flux, duplicate, resupplied hits; 54% of 3,000 active; fluorescence ratio; stronger effect = lower value; normalized thallium flux (F/F0 slope) at 10 µM; AID 1917, 2009; shares compounds with ROMK mod;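 active = Flux at 10 µM at least 3 SD below or above vehicle control mean in one or both replicates; inconclusive = no clear call, values can overlap the other calls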
Hits are given with their value; n = inactive; u = inconclusive; x = no result given. The list is not random: actives were taken first. Their share in the collection is about 12%.

SMILES	ROMK mod	Cl transport mod	Calpain2 inh	WT yeast gro inh	Lmaj promast	ROMK retest
COc1ccc(N=C(C)c2c(O)n(C3CCCCC3)c(=O)[nH]c2=O)c(OC)c1	n	n	n	n	n	x
CP(=O)(Nc1ccccc1)C(Cl)(Cl)Cl (stereo not drawn)	n	n	n	n	n	x
CN(C)CCN=Cc1c(O)n(-c2cccc3ccccc23)c(=O)[nH]c1=O	x	n	n	n	n	x
C=CCN1C(=O)/C(=C/c2ccc(N3CCOCC3)o2)C(=O)NC1=S	x	n	n	n	n	x
Cc1ccc(S(=O)(=O)N2CC2(C)CCl)cc1 (stereo not drawn)	n	n	n	x	x	x
COc1cc(/C=C/[N+](=O)[O-])ccc1O	-7	n	n	n	97	0.051
CN1CCN(Cc2ccc(N)cc2)CC1	x	x	n	n	n	x
O=C(CN1CC=C(c2ccccc2)CC1)Nc1c(Cl)cccc1Cl	n	n	n	n	n	x
CCCCC1(CCCC)C(=O)NC(=Nc2cccc(C)c2)NC1=O	x	n	n	n	n	0.052
Cc1nn(Cc2ccc(Cl)cc2Cl)c(Cl)c1C(=O)Nc1ccc(OC(F)F)cc1	n	n	n	n	n	x
CCN(CC)c1ccc(/C=C2\C(=O)NC(=S)N(C)C2=O)o1	-6.3	n	n	x	x	0.028
COc1ccccc1OP(=O)(Nc1cccnc1)Oc1ccccc1OC	x	n	n	n	n	0.062
O=c1[nH]c(=O)n(Cc2ccccc2Cl)c(O)c1/C=C1/C=CC=N1	2.6	n	n	n	n	u
CC(NCc1ccccc1C(F)(F)F)C(O)c1ccccc1 (stereo not drawn)	n	n	n	n	n	x
CCCCCCOc1ccc(CN2CCN(CC)CC2)cc1	-3.9	n	n	n	97	0.06
COc1ccc(C(Nc2ccccc2)P(=O)(Oc2ccccc2)Oc2ccccc2)cc1 (stereo not drawn)	n	n	n	n	n	x
Cc1cc(=O)[nH]c(SCc2nc3ccccc3c(=O)n2-c2ccccc2C)n1	n	n	n	n	n	x
CCOc1cc(CNC(C)C(O)c2ccccc2)cc(Cl)c1OCC (stereo not drawn)	-2.8	n	n	n	n	0.059
c1ccc(-c2nnc(C3CC(c4cccnc4)=NO3)o2)cc1 (stereo not drawn)	x	n	n	x	x	x
Cn1cccc1/C=C1/C(=O)NC(=O)N(C(C)(C)C)C1=O	4.2	n	n	x	x	n
Cn1c(O)c(C=NCCN2CCNCC2)c(=O)[nH]c1=O	n	n	n	x	x	x
CN1C(=O)N(C)C(=O)C2(Cc3cc([N+](=O)[O-])ccc3N(C)C2)C1=O	n	x	n	n	n	x
CCCC(C)n1[nH]c(=O)c2c1NC(=O)CSC2c1ccc(OC)cc1 (stereo not drawn)	2.3	n	n	n	n	u
C[C@@H]1O[C@@H](O[C@H]2C[C@@H](O)[C@]3(CO)[C@H]4[C@H](O)C[C@]5(C)[C@@H](C6COC(=O)C6)CC[C@]5(O)[C@@H]4CC[C@]3(O)C2)[C@H](O)[C@H](O)[C@H]1O (stereo partly drawn)	x	n	n	n	n	0.064
CC1CC(OC(=O)c2ccccc2)(c2ccccc2)C(C)CN1C (stereo not drawn)	x	n	n	x	x	n
SMILES	ROMK mod	Cl transport mod	Calpain2 inh	WT yeast gro inh	Lmaj promast	ROMK retest
CC(C)(C)c1cc([N+](=O)[O-])cc(C(C)(C)C)c1O	x	n	n	n	n	n
CCOC(=O)C1=C(N)OC2=C(C(=O)CCC2)C12C(=O)N1c3c(ccc(C)c32)C(C)=CC1(C)C (stereo not drawn)	-5.9	n	n	n	79	0.059
COc1cccc(CCNCc2c(F)cccc2F)c1	n	n	n	n	n	x
NP(=O)(Oc1ccccc1Cl)Oc1ccccc1Cl	-3.1	n	n	n	n	0.064
CCOc1ccccc1-n1c(O)c(C=Nc2ccc(N(CC)CC)cc2)c(=O)[nH]c1=O	2.7	n	n	n	n	n
Cc1ccc(OCC(=O)N2CCN(CC3CC4C=CC3C4)CC2)cc1 (stereo not drawn)	-2.1	x	n	n	78	0.067
CCC(=NCCOc1ccc(Cl)cc1)c1c(O)n(C)c(=O)n(C)c1=O	-3.1	n	n	n	n	0.066
O=c1[nH]c(=O)n(-c2ccccc2)c(O)c1/C=C1/C(c2ccccc2)=Nc2ccccc21	-5.4	n	n	n	79	0.055
C1=C(c2c[nH]c3ccccc23)CCN(Cc2ccccc2)C1	-3.7	n	n	n	n	0.05
CCOC(=O)C1=C(N)OC2=C(C(=O)CCC2)C12C(=O)Nc1ccccc12 (stereo not drawn)	x	n	n	n	n	x
Clc1ccc(C(c2ccccc2)c2ncc[nH]2)cc1 (stereo not drawn)	n	n	n	n	n	x
C=CCN1C(=O)NC(=O)/C(=C/c2cc3c4c(c2)CCCN4CCC3)C1=O	-4.3	n	n	n	93	0.056
COc1cc2c(cc1OC)[C@@H]1C(=O)c3ccc4c(c3O[C@@H]1CO2)C[C@H](C(C)C)O4	x	n	n	x	x	0.064
CCN(CC)c1ccc(N=Cc2c(O)n(Cc3ccccc3)c(=O)[nH]c2=O)cc1	-8.3	n	n	n	n	0.049
CS(=O)(=O)N1CCN(C(=N)N[N+](=O)[O-])CC1	-2.6	n	n	n	n	n
NP(=O)(OCC(F)(F)F)Oc1cccc2ccccc12 (stereo not drawn)	n	n	n	n	n	x
O=[N+]([O-])c1ccc(C2C3C(c4ccccc4)=NC4(CCCC4)N32)cc1 (stereo not drawn)	n	n	n	n	n	x
CCC(=NCCN1CCCCC1)c1c(O)n(C)c(=O)n(C)c1=O	n	n	n	n	n	x
CCOC(=O)C1=C(N)Oc2cc(C)oc(=O)c2C12C(=O)N1c3c(cccc32)C(C)CC1(C)C (stereo not drawn)	-4.8	n	n	n	n	0.06
O=C1NC2NC(=O)N([N+](=O)[O-])C2N1 (stereo not drawn)	x	n	n	x	x	x
COC1CC(OC2CCC3(C)C(CCC4C3CCC3(C)C(C5=CC(=O)OC5)C(OC(C)=O)CC43O)C2)OC(C)C1OC1OC(COC2OC(CO)C(O)C(O)C2O)C(O)C(O)C1O (stereo not drawn)	x	n	n	x	x	u
CC(C)NC(C)C(=O)C12CC3CC(CC(C3)C1)C2 (stereo not drawn)	1.6	n	n	n	n	u
CCCN1CC(C)C(OC(C)=O)(c2ccccc2)CC1C (stereo not drawn)	x	x	n	n	n	x
O=C(Cc1ccccc1)Oc1ccc(N2C(=O)CCC2=O)cc1	n	x	n	n	n	x
Cc1ccc(S(=O)(=O)N(c2cc(Cl)c(O)c(Cl)c2)P(=O)(OC(C)C)OC(C)C)cc1	n	n	n	n	n	x
Cc1cccn2c(=O)c3cc(C(=O)N4CCC5(CC4)OCCO5)n(C)c3nc12	5.3	x	n	n	n	n
CCN(CC)c1ccc(N=Cc2c(O)n(-c3ccccc3)c(=O)[nH]c2=O)cc1	n	n	n	x	x	x
OC(COCc1ccc(Cl)cc1)CN1CC=C(c2ccccc2)CC1 (stereo not drawn)	-3.3	n	n	n	88	0.06
CCCC1(CCC)C(=O)NC(=Nc2ccccc2)NC1=O	x	n	n	n	n	x

Screening results: PubChem BioAssay, several laboratories
